NS1 function inh = blocks influenza NS1 protein function; AID 2326; 0.4% of 270,000 active; Potency, µM (highest dose often 46.1 µM), for inactives: at the highest dose activity, positive = more growth; note: actives are rising curves; nearly all actives have a fitted effect of over 50% in size
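Recovery from NS1-induced slow growth read by OD600 in budding yeast switched to galactose assay medium (pH 6.0, -URA) at 1:100 dilution. Compound 23 nl per well; the matching strain lacking NS1 serves as control.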
SARS PLpro yeast = SARS-CoV PLP inhibition in yeast | Potency, µM (doses to about 32.9 µM), without a hit: at the highest dose activity, positive = growth rescue, actives largely listed as activators | S. cerevisiae expressing SARS-CoV PLpro, growth rescue | AID 485353 | 0.19% of 330,000 active; note: 0% is about no effect; nearly all actives have a fitted effect of over 55% in size
Pf growth 96h = P. falciparum growth inhibition at 96 hours | P. falciparum luciferase reporter growth, 96 h | Potency, µM (doses to about 28.7 µM), for inactives: at the highest dose activity change, negative = inhibition, usual class: inhibitors | 6.9% of 320,000 active; active = well fitted inhibition curve with a large enough effect; inconclusive = small, poorly fitted or top-dose-only effect, or another doubt; inactive = no such curve, though single readings can be large or run the other way; note: % is set by controls: 0 for no effect and ±100 for the full control effect
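Luminescence readout: decreased luciferase signal marks inhibited growth of reporter-expressing P. falciparum in infected red cells (2% hematocrit, 0.05% parasitemia final), exposed to compound two generations (96 h, 37 C, 5% CO2).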
Pf growth 48h = P. falciparum growth inhibition at 48 hours (one generation); P. falciparum luciferase growth in erythrocytes, 48 h; Potency, µM (top dose mostly 28.7 µM), inactives show at the highest dose activity change, negative = inhibition, hits mostly inhibitors; 5.9% of 310,000 active; AID 504832; active = well fitted inhibition curve with a large enough effect; inconclusive = small, poorly fitted or top-dose-only effect, or another doubt; inactive = no such curve, though single readings can be large or run the other way; note: % is set by controls: 0 for no effect and ±100 for the full control effect
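In quantitative HTS format, infected erythrocytes bearing luciferase-reporter parasites were treated for a single generation at 37 C. Luminescence after adding detection reagent served as the growth measure.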
* = called active by the depositor; ? = inconclusive; . = no result given. Only some compounds are listed: those with a hit (about 10% of all), similar ones and a draw of the others. Unless noted, calls come from the whole dose curve. Potency is the fitted concentration of half-maximal effect.

SMILES	NS1 function inh	SARS PLpro yeast	Pf growth 96h	Pf growth 48h
Cc1cnc(C(=O)OC(C)C(=O)Nc2cccc3ccccc23)cn1 (stereo unspecified)	.	0.4%	45.8%	25.7%
Cc1ccc(OCc2ccc(C(=O)Nc3nc4ccccc4n3Cc3ccccc3)o2)c([N+](=O)[O-])c1	8.0%	9.5%	.	?
CNC(=O)NC(=O)COC(=O)c1ccccc1OCc1ccccc1	.	0.2%	38.0%	?
O=C(Nc1ccccn1)c1ccc(Cl)c(S(=O)(=O)N2CCOCC2)c1	-4.7%	0.9%	?	6.9%
CC(C)Cn1c(-c2csc3c2CCCC3)n[nH]c1=S	-66.3%	-3.1%	?	11.7µM*
CCOC(=O)N1CCN(C(=O)c2ccc3c(c2)N(Cc2cccc(Cl)c2)C(=O)c2ccccc2S3=O)CC1 (stereo unspecified)	20.2%	-4.2%	19.2%	7.38µM*
Cc1cc(OC(C)C(=O)NCCCN2CCOCC2)c2c(C)c(C)c(=O)oc2c1 (stereo unspecified)	1.4%	21.6%	6.0%	5.7%
CCCCC(=O)NC(c1cccc([N+](=O)[O-])c1)c1c(OC(C)=O)ccc2ccccc12 (stereo unspecified)	1.9%	-8.6%	46.1%	0.828µM*
Cc1nc(S(=O)(=O)Nc2ccccc2C(=O)NCC2CC2)cn1C	0.6%	2.1%	27.7%	3.29µM*
CCN1CCN(c2oc(-c3ccccc3C)nc2S(=O)(=O)c2ccccc2)CC1	.	3.1%	9.28µM*	?
CN(C1=C(NC(=O)c2ccc(Cl)cc2)C(=O)c2ccccc2C1=O)c1ccccc1	26.5%	-24.5%	?	1.85µM*
O=C(Nc1ccc(S(=O)(=O)N2CCOCC2)cc1)c1cccnc1	8.6%	1.5%	61.2%	?
CCn1c(NC(=O)c2ccccc2)nc2ccccc21	-57.4%	-0.8%	10.4µM*	11.7µM*
CCC(C)(C)NC(=O)C(c1ccc(OC)cc1)N(C(=O)CCC(=O)Nc1cc(C)on1)c1ccc(F)cc1 (stereo unspecified)	11.1%	-4.5%	-17.7%	?
COc1ccc(-c2c3c(nc4sc(C(=O)Nc5cc(C)on5)c(N)c24)CCC3)cc1	12.9%	-0.4%	13.9%	4.15µM*
O=C(Cn1cccc(C(F)(F)F)c1=O)c1ccc(Cl)cc1	-2.5%	-0.6%	?	?
Cc1oncc1C(=O)Nc1ccc2ccccc2c1	-32.3%	-6.8%	57.4%	8.9%
COc1ccc(N(CC(=O)Nc2cc(Cl)ccc2C)S(=O)(=O)c2c(C)n[nH]c2C)cc1	14.6%	3.3%	?	?
O=C(NCc1ccco1)c1cc2sccc2n1Cc1ccccc1	-72.1%	-76.8%	2.08µM*	11.7µM*
CC(C)=CCCC1(C)C=Cc2c(c(C)cc3c2[nH]c2cc(O)ccc23)O1 (stereo unspecified)	5.4%	-3.9%	-16.3%	10.4µM*
CC(C)(C)OC(=O)CC[C@@H](C(=O)NCCCCCCCCCCC(=O)N1CCN(C(=O)OC(C)(C)C)CC1)n1cc(CCCCCNC(=O)OC(C)(C)C)nn1	.	-25.1%	0.329µM*	0.37µM*
CCCC1(C(=O)OCC)NC(c2ccc(N(C)C)cc2)C2C(=O)N(c3ccc(OCC)cc3)C(=O)C21 (stereo unspecified)	-32.6%	3.4%	?	11.7µM*
CCN(CC)C(=O)CNC(=O)c1nn(-c2ccc(OC)c(Cl)c2)c(=O)c2ccccc12	10.1%	-1.2%	-21.0%	4.15µM*
C#CCOCCOCCOCCNc1nc(N2CCOCC2)nc(N2CCN(C(=O)[C@H](Cc3cc4ccccc4[nH]3)n3cc([C@@H](N)Cc4ccc(O)cc4)nn3)CC2)n1	-1.8%	-1.2%	1.85µM*	?
O=C(NCCS(=O)(=O)N1CCN(c2ccc(F)cc2)CC1)c1ccco1	.	-3.9%	2.0%	-27.1%
SMILES	NS1 function inh	SARS PLpro yeast	Pf growth 96h	Pf growth 48h
CC1CCCN(Cc2c(O)ccc3c(=O)c(-c4nc5ccccc5s4)c(N)oc23)C1 (stereo unspecified)	-26.7%	-4.8%	0.0657µM*	0.0738µM*
Cc1ccc(N2CC(NC(=O)N3CCN(C(=O)c4ccco4)CC3)CC2=O)cc1 (stereo unspecified)	.	-1.9%	0.9%	7.9%
CC[C@@]12C(=O)N(c3cccc(C)c3)C(=O)N1[C@H](c1ccc(OC)cc1)[C@@H]1C(=O)N(C(C)(C)C)C(=O)[C@@H]12	2.4%	2.8%	?	?
O=C(NNC(=O)c1ccccc1Cl)c1cc2cc(OC(F)(F)F)ccc2[nH]1	2.8%	1.7%	22.4%	1.8%
Cn1ncc(Cl)c1C(=O)NNC(=O)Nc1cccc2ccccc12	9.8%	2.1%	?	4.5%
Cc1ccccc1NC1=NC(=S)N(c2ccccc2)C12CCOC(C)(C)C2 (stereo unspecified)	6.1%	4.6%	?	?
Cc1n[nH]c(=S)n(/N=C/c2cccs2)c1=O	6.4%	1.1%	?	0.928µM*
CC[C@]1(c2ccccc2C)ON(c2ccccc2C(F)(F)F)C1=O	.	-7.0%	?	2.62µM*
COc1ccc(-c2nn(-c3ccccc3)cc2/C=C2/SC(=S)N(CCC(=O)O)C2=O)cc1	3.4%	-0.8%	?	?
CCOC(=O)c1ccc(NC(=S)N2CCN(CCN=CC3=C(O)CC(C)(C)CC3=O)CC2)cc1	1.3%	2.5%	4.9%	-25.0%
O=C1C(Cc2ccccc2)Nc2ncnc(N3CCc4ccccc4C3)c2N1Cc1ccc(Br)cc1 (stereo unspecified)	.	-0.3%	13.1µM*	10.4µM*
COC(=O)c1cccc(NC(=O)CCN2C(=O)C3CC=CCC3C2=O)c1 (stereo unspecified)	.	0.5%	-10.4%	12.2%
CCN(CC)C(=O)COc1ccc(-c2nnc(Nc3ccc(OC)c(C(=O)NC)c3)c3ccccc23)cc1	-8.8%	0.4%	10.4µM*	?
CC(=O)c1cc(-c2ccc(F)cc2)n(CCC(=O)Nc2cccnc2)c1C	.	-1.5%	17.1%	9.28µM*
O=C(O)COc1ccc(/C=C/c2nc3ccc([N+](=O)[O-])cc3s2)cc1	-0.9%	-0.3%	48.8%	51.2%
CCC(C(=O)NCCN1CCOCC1)n1c2ccccc2c2nc(=O)cc(C)n21 (stereo unspecified)	-6.4%	-3.1%	?	10.9%
C/C(=N/NC(=O)CNC(=O)c1ccncc1)c1ccco1	-0.9%	0.2%	0.0%	54.2%
CCCNC(=O)CN1CCC(c2nc3ccccc3[nH]2)CC1	1.4%	18.3%	-1.0%	-9.4%
Cc1ccc(CN(C(=O)c2cc(=O)c3cc(C)cc(C)c3o2)C2CCS(=O)(=O)C2)cc1 (stereo unspecified)	-5.2%	-1.6%	9.28µM*	3.29µM*

Bioassay records (PubChem BioAssay)
